Out of some 350,000 compounds screened, about 6,000 (1.7%) were called active. Roughly 5% stayed inconclusive and do not appear here. Rule as the data show it: active = CPE inhibition above about 20% (passing the limit was not always enough); inconclusive = no clear call, values can overlap the other calls; tested in BHK-21 cells. The entries come from a sample that favours actives as a whole.
Assay: protection of cells from dengue 2 killing – plate reader, single concentration, primary screen (AID 651640);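 also: 0% = median of neutral control wells and 100% = median of positive control wells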
Conditions: DENV2-infected cells, cytopathic effect rescue, at 9.99 µM, active compounds read high
In the case of O=C(C[C@@H]1C=C[C@@H](NS(=O)(=O)c2ccc(F)cc2)[C@@H](CO)O1)NCCN1CCCCC1, the CPE inhibition is reported as -0.229% (inactive). For C[C@@H]1CCCCO[C@@H](CN(C)C(=O)CCC(F)(F)F)[C@H](C)CN([C@@H](C)CO)C(=O)c2cc(NC(=O)CCCN(C)C)ccc2O1, the CPE inhibition was 3.1% (inactive). In the case of Cc1cc(C)c(-c2c(O)c3ccccc3n(C)c2=O)c(C)c1, the CPE inhibition is reported as 72% (active). With COc1ccc(NC(=O)N(C)C[C@H]2OCCCC[C@H](C)Oc3ccc(NS(=O)(=O)c4ccc(Cl)cc4)cc3C(=O)N([C@@H](C)CO)C[C@H]2C)cc1 the CPE inhibition was 12.8% (inactive). In the case of O=C(CSc1nc2ccccc2c(=O)n1-c1ccccc1F)N1CCOCC1, the CPE inhibition is reported as 3.85% (inactive). For C[C@@H]1CN([C@@H](C)CO)C(=O)c2cc(NC(=O)Nc3ccc(C(F)(F)F)cc3)ccc2O[C@@H]1CN(C)Cc1ccncc1, the CPE inhibition was 31.1% (active). With COCc1cn(CC[C@@H]2CC[C@@H](NC(=O)Cc3cccnc3)[C@@H](CO)O2)nn1 the CPE inhibition was -4.68% (inactive). For C[C@@H](NC(=O)C[C@H]1CC[C@H]2[C@@H](COC[C@@H](O)CN2C(=O)Nc2ccccc2)O1)c1ccccc1, the CPE inhibition was -9.46% (inactive). For CO[C@@H]1CN(C)C(=O)c2cc(NC(=O)C3CCCC3)ccc2OC[C@H](C)N(C)C[C@@H]1C, the CPE inhibition was 4.63% (inactive). With C[C@@H]1CN([C@@H](C)CO)C(=O)c2cc(NC(=O)Nc3ccc4c(c3)OCO4)ccc2O[C@@H]1CN(C)C(=O)Nc1ccc2c(c1)OCO2 the CPE inhibition was -0.429% (inactive). With C[C@@H]1CN([C@@H](C)CO)C(=O)c2cccc(NC(=O)C3CC3)c2O[C@@H]1CN(C)C the CPE inhibition was 11.8% (inactive). For C[C@H]1CCCCO[C@@H](CN(C)Cc2ccc(C(F)(F)F)cc2)[C@@H](C)CN([C@@H](C)CO)C(=O)c2cc(NC(=O)Nc3ccccc3)ccc2O1, the CPE inhibition was -2.84% (inactive). For CO[C@H]1CN(C)C(=O)c2ccc(NC(=O)C3CC3)cc2OC[C@H](C)N(Cc2ccncc2)C[C@@H]1C, the CPE inhibition was -0.282% (inactive). With CC(C)c1cn(CC[C@@H]2CC[C@@H](NC(=O)C3CCC3)[C@@H](CO)O2)nn1 the CPE inhibition was -3.48% (inactive). In the case of C[C@H](CO)N1C[C@H](C)[C@@H](CN(C)S(=O)(=O)c2cccs2)Oc2ccc(NC(=O)Nc3ccc(C(F)(F)F)cc3)cc2CC1=O, the CPE inhibition is reported as 3.14% (inactive). In the case of C[C@@H]1CN([C@H](C)CO)C(=O)c2cccc(NC(=O)Nc3ccccc3)c2O[C@@H]1CN(C)C(=O)NC1CCCCC1, the CPE inhibition is reported as -11% (inactive). In the case of COc1ccc2c3c([nH]c2c1)[C@@H](CO)N(Cc1cc(F)ccc1F)CC31CN(C(=O)C2CCC2)C1, the CPE inhibition is reported as -7.65% (inactive). With CN(C)CC(=O)N[C@H]1CC[C@H](CCNC(=O)Nc2ccc(F)cc2)O[C@H]1CO the CPE inhibition was 6.32% (inactive). With COc1ccc(S(=O)(=O)N(C)C[C@H]2OCCCC[C@@H](C)Oc3ccc(NC(=O)c4ccncc4)cc3C(=O)N([C@H](C)CO)C[C@@H]2C)cc1 the CPE inhibition was -4.42% (inactive). In the case of COc1cccc(S(=O)(=O)N2CC3(CCN(C)CC3)c3c(n(C)c4cc(OC)ccc34)[C@H]2CO)c1, the CPE inhibition is reported as 3.74% (inactive). With CS(=O)(=O)N1[C@@H](C#N)[C@H](c2ccc(C#CC3CCCCC3)cc2)[C@@H]1CO the CPE inhibition was -6.42% (inactive). With COc1ccc(S(=O)(=O)Nc2ccc3c(c2)C(=O)N([C@@H](C)CO)C[C@H](C)[C@H](CN(C)S(=O)(=O)c2c(C)noc2C)OCCCC[C@@H](C)O3)cc1 the CPE inhibition was 36% (active). For Cc1noc(C)c1NC(=O)Nc1ccc2c(c1)C(=O)N([C@H](C)CO)C[C@H](C)[C@H](CN(C)C(=O)C1CCCCC1)OCCCC[C@@H](C)O2, the CPE inhibition was -8% (inactive). In the case of COc1ccc(NC(=O)C2(C)Cc3c(-c4cccc(NC(C)=O)c4)ccnc3O2)cc1 (centres undefined), the CPE inhibition is reported as -2.95% (inactive). With C[C@@H]1CN([C@@H](C)CO)C(=O)Cc2cc(NC(=O)Cc3ccccc3)ccc2O[C@@H]1CN(C)C(=O)Nc1ccc2c(c1)OCO2 the CPE inhibition was -7.53% (inactive). In the case of [N-]=[N+]=Nc1ccccc1C[C@@]1(C(=O)NCc2ccccc2)N=C(c2ccc(OCCCO)cc2)O[C@@H]1c1ccccc1, the CPE inhibition is reported as 33.8% (active). For O=C(CN1CCOCC1)NC[C@@H]1N[C@@H](CO)[C@@H]1c1ccc(-c2ccccc2)cc1, the CPE inhibition was 29.8% (active). With CCOc1ncccc1C(=O)NNC(=O)c1cccc(S(=O)(=O)Nc2ccccc2OC)c1 the CPE inhibition was 23.7% (active). In the case of CC(C)C[C@H](NC(=O)CC1CCCC1)C(=O)N1CCC[C@H]1C(=O)NCc1ccccc1, the CPE inhibition is reported as -0.111% (inactive). With CCNC(=O)[C@H]1[C@H](CO)[C@H]2Cn3c(cccc3=O)[C@H]2N1C(=O)C1CCCC1 the CPE inhibition was 3.43% (inactive). In the case of Cc1cccc(C(=O)O)c1[N+](=O)[O-], the CPE inhibition is reported as 29.4% (active). With O=C(Cc1ccncc1)Nc1ccc2c(c1)[C@@H]1C[C@H](CC(=O)N3CCCCC3)O[C@H](CO)[C@@H]1O2 the CPE inhibition was -1.67% (inactive). For CN(C)C(=O)[C@@H]1[C@@H](CO)[C@@H]2Cn3c(ccc(-c4ccccc4)c3=O)[C@@H]2N1CCC(F)(F)F, the CPE inhibition was 3.4% (inactive). In the case of Cc1noc(C)c1NC(=O)Nc1ccc2c(c1)C(=O)N([C@@H](C)CO)C[C@H](C)[C@H](CN(C)Cc1ccc(-c3ccccc3)cc1)O2, the CPE inhibition is reported as -1.16% (inactive). With Cc1ccc(S(=O)(=O)Nc2ccc3c(c2)C(=O)N([C@H](C)CO)C[C@H](C)[C@H](CN(C)Cc2ccc(Cl)c(Cl)c2)O3)cc1 the CPE inhibition was -4.04% (inactive). For COc1cccc(S(=O)(=O)N[C@H]2C=C[C@H](CC(=O)NCc3ccc(Cl)cc3)O[C@@H]2CO)c1, the CPE inhibition was 23.8% (active). For COC(=O)[C@]12C[C@H](CC(=O)N3CCN(C(=O)C4CC4)CC3)C(=O)N(Cc3ccc4c(c3)OCO4)C1=C[C@H](C(C)(C)C)O[C@@H]2C, the CPE inhibition was 0.269% (inactive). For C[C@H]1CN([C@@H](C)CO)C(=O)Cc2cc(NC(=O)Nc3cccc4ccccc34)ccc2O[C@H]1CN(C)CC1CC1, the CPE inhibition was 2.69% (inactive). With CCCN1C(=O)c2[nH]nc(-c3ccccc3)c2C1c1ccccc1 (centres undefined) the CPE inhibition was 1.19% (inactive). In the case of O=C(C1CCCCC1)N1CC2(C1)[C@H](c1ccccc1)[C@@H](CO)N2CCC(F)(F)F, the CPE inhibition is reported as 34.6% (active). With COc1ccccc1C(=O)Nc1ccc(Nc2ccccc2)cc1 the CPE inhibition was 1.78% (inactive). In the case of N#C[C@H]1N[C@H](CO)[C@H]1c1ccc(-c2cccc(F)c2)cc1, the CPE inhibition is reported as 3.16% (inactive). In the case of O=C(C[C@H]1C[C@@H]2c3cc(NC(=O)CC4CC4)ccc3O[C@@H]2[C@@H](CO)O1)NCc1cc(F)ccc1F, the CPE inhibition is reported as -1.05% (inactive). In the case of C[C@@H]1CN([C@H](C)CO)C(=O)c2cccc(NC(=O)Nc3cccc4ccccc34)c2O[C@@H]1CN(C)C(=O)Nc1cccc2ccccc12, the CPE inhibition is reported as 4.21% (inactive).

Source: PubChem BioAssay AID651640 (Broad Institute, 2012)
